# Screening data from PubChem BioAssay.
# The list is not random: actives were taken first. Their share in the collection is about 1.3%.
# PKM2 activator = increases activity of human pyruvate kinase M2; P14618; purified PKM2, Kinase-Glo ATP luminescence, activation; response scale: 0% is enzyme alone, no compound; Potency, µM (highest dose often 57.5 µM), hits mostly activators; hit rate 0.34% among 260,000; AID 1631; also: nearly all actives have a fitted effect of over 55% in size
#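 Kinase-Glo luminescence reports ATP generated from ADP (0.1 mM) and PEP (0.5 mM) by purified hPK-M2 after 1 h at room temperature, pH 7.2 imidazole buffer; intermediate enzyme activity allows detecting inhibitors and activators.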
# IDH1 R132H inh = human IDH1 R132H inhibition. IDH1-R132H enzyme, NADPH consumption, diaphorase/resazurin fluorescence. Potency, µM (series often up to 76.6 µM), most hits filed as inhibitors. hit rate 0.093% among 390,000. AID 602179; also: nearly all actives have a fitted effect of over 65% in size
#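 IDH1-R132H (0.5 ug/mL dispensed) in pH 7.5 Tris buffer was preincubated 30 min with compound, then given a substrate mix of 0.016 mM NADPH and 2 mM alpha-KG for 80 min at room temperature; remaining NADPH was read by diaphorase/resazurin fluorescence.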
# TrxR1 substrate = rat thioredoxin reductase 1 substrate activity; Potency, µM (highest dose often 114 µM); AID 588456; O89049; purified TrxR1 substrate turnover, NADPH consumption readout; hit rate 0.01% among 390,000; also: nearly all actives have a fitted effect of over 50% in size
# Target sequence (O89049 whole entry, looked up): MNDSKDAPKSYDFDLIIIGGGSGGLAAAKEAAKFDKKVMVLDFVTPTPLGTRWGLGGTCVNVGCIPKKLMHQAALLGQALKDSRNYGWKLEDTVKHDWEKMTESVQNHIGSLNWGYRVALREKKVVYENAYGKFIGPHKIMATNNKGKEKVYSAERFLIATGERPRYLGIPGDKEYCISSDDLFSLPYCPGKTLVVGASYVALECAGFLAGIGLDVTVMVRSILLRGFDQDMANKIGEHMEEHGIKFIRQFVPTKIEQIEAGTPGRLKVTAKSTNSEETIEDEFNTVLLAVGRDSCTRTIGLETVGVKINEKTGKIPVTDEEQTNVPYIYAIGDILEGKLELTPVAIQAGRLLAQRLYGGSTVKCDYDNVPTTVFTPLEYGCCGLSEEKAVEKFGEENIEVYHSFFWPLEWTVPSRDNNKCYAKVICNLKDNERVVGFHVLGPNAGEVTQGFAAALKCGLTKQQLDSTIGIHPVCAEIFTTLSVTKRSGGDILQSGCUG
#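 Rat TrxR1, dispensed at 90 nM, was prereduced with 400 uM NADPH (final) for 5 min at ~22 deg C, then incubated with compound 15 min before 400 uM selenite. A first-read NADPH fluorescence drop versus no-compound background flagged substrates.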
# TrxR1 inh = inhibitors of rat thioredoxin reductase 1 | O89049 | AID 588453 | Potency, µM (top dose mostly 114 µM), most hits filed as inhibitors | recombinant rTrxR1, NADPH fluorescence consumption, selenite substrate | hit rate 1% among 390,000; also: nearly all actives have a fitted effect of over 65% in size
#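 Rat TrxR1 (90 nM in the dispensed reagent) was pre-reduced with 400 uM NADPH for 5 min at room temperature, then incubated with compound for 15 min. After 400 uM selenite was added, NADPH fluorescence (Ex 340/Em 450 nm) was followed for 8 min.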
# GALK inh = galactokinase (human) inhibition; P51570; AID 1868; hit rate 0.007% among 270,000; Purified GALK, Kinase-Glo residual ATP luminescence; Potency, µM (titrated, usually from 57.5 µM), actives largely listed as inhibitors
#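 Compounds were pin-transferred into ATP buffer (35 uM final), then GALK plus galactose (5 nM, 100 uM final) was added. After 1 h at room temperature, Kinase-Glo Plus was added and luminescence read after 10 min.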
# Apoferritin bind = binds horse apoferritin like a general anesthetic; P02791; apoferritin/1-aminoanthracene competitive binding, fluorescence; Potency, µM (doses to about 77.5 µM), usual class: inhibitors; hit rate 0.074% among 350,000; AID 485281; also: nearly all actives have a fitted effect of over 20% in size
# Target sequence (P02791 2-175 limits assumed): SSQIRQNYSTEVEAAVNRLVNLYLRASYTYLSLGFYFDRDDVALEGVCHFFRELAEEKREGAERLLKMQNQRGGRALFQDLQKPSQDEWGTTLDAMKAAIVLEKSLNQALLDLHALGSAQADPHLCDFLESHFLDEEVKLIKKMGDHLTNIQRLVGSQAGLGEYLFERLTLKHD
#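 10 uM apoferritin + 50% sat. 1-AMA, PBS; cpd 10 min RT; Ex380/Em535 endpoint; normalized to free probe vs complex; 4-param Hill fit; propofol titration as pos. ctrl.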
# Numbers stand for hits; – = inactive; ? = inconclusive; · = no result shown; [ ] = remark or other dose. Calls follow the shape of the dose curve; as a rule, active = well fitted curve in the direction sought with a large enough effect; inconclusive = small, poorly fitted or top-dose-only effect, or another doubt; inactive = no such curve, though single readings can be large; an effect the other way counts as inactive or inconclusive.
SMILES,PKM2 activator,IDH1 R132H inh,TrxR1 substrate,TrxR1 inh,GALK inh,Apoferritin bind
CCN1CCN(C(=O)CS(=O)Cc2nc(-c3cccc(C)c3)oc2C)CC1 (configuration not stated),·,–,–,?,–,–
O=[N+]([O-])c1ccccc1-c1ccc(C(=S)N2CCCC2)o1,–,–,–,–,–,56.2µM
Cn1cc(C(=O)N/N=C/c2ccc([N+](=O)[O-])cc2)c2ccccc21,–,–,–,–,·,–
CCOC(=O)N/N=C\c1ccc([N+](=O)[O-])o1,–,–,–,7.08µM,·,–
O=C(C[N+]1(CCc2ccccc2)CCOCC1)c1cccc([N+](=O)[O-])c1,·,·,–,–,·,·
O=[N+]([O-])c1cc(C(F)(F)F)ccc1NCCc1ccccn1,·,–,–,–,·,·
COc1ccc(NC(=O)CSc2ccc3nc(-c4ccccc4)cn3n2)c(OC)c1,·,–,–,–,·,–
Cn1c(=O)c([N+](=O)[O-])c(Cl)c2ccccc21,–,–,–,2.2µM,–,–
C=CCn1c(SCC(=O)NCCOC)nc2scc(-c3ccco3)c2c1=O,?,–,–,45µM,–,–
COc1cccc(CNC(=O)c2cc(C)nc3c2c(C)nn3-c2ccc(C)cc2)c1,·,–,–,–,·,–
Cc1ccc2c(CC(=O)N(Cc3ccc(Cl)cc3)Cc3ccco3)coc2c1,·,·,–,50µM,·,–
CSc1ccc(/C=C2\C=C(C(O)c3ccc(SC)cc3)c3ccccc32)cc1 (configuration not stated),·,·,–,–,·,·
CCCCCCC1Cc2cc(OC)c(OC)cc2C(C(C(=O)OCC)C(=O)OCC)O1 (configuration not stated),·,·,·,·,·,–[15.3 µM]
CCN(CC)S(=O)(=O)c1ccc2c(c1)NC(=O)C1CCCN21 (configuration not stated),·,–,–,?,·,–
Cc1ccc(NC(=O)COC(=O)/C=C/c2ccc(Br)o2)cc1S(=O)(=O)N(C)C,–,–,–,50µM,–,?
Cc1nc([N+](=O)[O-])c(SCC(N)=O)n1Cc1ccccc1,–,–,–[0.0914 µM],–,–,–
COc1cc(NS(=O)(=O)c2ccc(NC(=S)NC(=O)c3ccc(F)cc3)cc2)nc(OC)n1,·,–,–,?,–,–
O=C(c1ccc(S(=O)(=O)Cc2cc(F)ccc2F)c([N+](=O)[O-])c1)N1CCCCC1,–,–,–,4.47µM,–,–
O=C(Cn1cc(S(=O)(=O)Cc2ccc(F)cc2)c2ccccc21)NCc1ccccc1,·,–,–,–,·,–
O=C1COc2ccc(C(=O)COC(=O)c3ccc([N+](=O)[O-])cc3Cl)cc2N1,·,–,–,50µM,·,·
O=C(O)/C=C/C(=O)c1ccc2c(c1)NC(=O)CO2,?,–,–,2.8µM,–,–
O=S(=O)(NCc1cccnc1)c1cccn1-c1ncc(C(F)(F)F)cc1Cl,22µM,–,–,–,–,–
Cc1ccc(NC(=O)CCCN2C(=O)/C(=C/C=C/c3ccccc3)SC2=S)cc1,–,–,–,?,–,–
COC(=O)CSc1nnc(C)c(=O)[nH]1,–,–,–,–,–,–
COc1cccc(CNC(=O)C2CCCN(c3nnc(-n4c(C)ccc4C)s3)C2)c1OC (configuration not stated),·,–,–,?,·,–
SMILES,PKM2 activator,IDH1 R132H inh,TrxR1 substrate,TrxR1 inh,GALK inh,Apoferritin bind
O=S1(=O)C=C(Sc2nnc(-c3ccccc3)o2)c2ccccc21,–,–,–,0.4µM,–,?
CC[C@]12c3[nH]c4cc(-c5ccco5)ccc4c3CCN1C(=O)[C@@H](CC(=O)NC/C=C(\C)CCC=C(C)C)C[C@@H]2C(=O)N1CCN(C(=O)c2ccco2)CC1,·,–,–,–,·,·
CC(C)(C)c1ccc(NC(=O)COc2ccc(-n3ccnc3)cc2)cc1,–,–,–,–,–,28.2µM
CC(=O)c1c(C)[nH]c(C(=O)Nc2ccc(S(=O)(=O)N(C)C)cc2)c1C,7.08µM,–,–,–,–,?
CCN(CC)c1ccc2nc3c(=O)n(C)c(=O)n(C)c3nc2c1,·,·,–,–,·,–
Cc1cc(C)nc(SCC(=O)Oc2ccc3oc(=O)cc(C)c3c2)n1,–,–,–,1µM,–,–
Cc1cccc2cc3c(nc12)SC(=NCC1CCCO1)N(Cc1ccco1)C3 (configuration not stated),11.2µM,–,–,3.55µM,–,?
COC(=O)c1ccc(-c2nc3ccccc3[nH]2)cc1,–,–,–,56µM,–,–
O=C(Nc1c(C(=O)N2CCN(c3ccccc3F)CC2)oc2ccccc12)c1cccc(F)c1,·,–,–,–,·,–
COc1ccccc1C(=O)NCc1ccc2c(c1)CCN2C(=O)c1ccncc1,·,–,–,–,·,–
CCOC(=O)N1CCN(Cc2ccc(O)c3ncccc23)CC1,–,–,–,13µM,–,–
Cc1ccc(NC(=O)CC(C)S(=O)(=O)c2ccc3c(c2)NC(=O)CO3)cc1Cl (configuration not stated),·,–,–,–,·,–
O=C(Nc1ccc(Cl)cc1)N1N=CCC1c1ccccc1 (configuration not stated),–,–,–,–,–,–
Cc1oc(-c2ccccc2F)nc1CS(=O)CC(=O)NC1CCCC1 (configuration not stated),·,–,–,28µM,–,–
CC/C(=N\NC(=O)CSCc1ccc(Cl)cc1)c1ccc2c(c1)OCCO2,–,–,–,–,–,18µM
COC(=O)c1ccc(Cl)cc1NC(=O)N(Cc1ccc(OC)cc1)C1CCN(C(C)=O)CC1,·,?,–,–,·,–
O=C(CCC(=O)c1cccs1)OCC(=O)c1ccc(Cl)s1,–,–,–,–,–,28µM
COc1cc2nc(N3CCOCC3)nc(NC3CCN(C)CC3)c2cc1OC,·,·,–,–,·,·
Cc1ccc(S(=O)(=O)c2c(N)n(Cc3ccco3)c3nc4ccccc4nc23)cc1,?,–,–,–,–,–
CCC12CN3CC(C)(CN(C1)C3c1c[nH]c3ccc(OC)cc13)C2=O (configuration not stated),·,–,–,–,·,–
Cc1ccccc1NC(=O)c1nc(S(C)(=O)=O)ncc1Cl,–[11.5 µM],–,–,?,–,–
O=C(O)c1ccc(-c2ccc3cc(C45CC6CC(CC(C6)C4)C5)c(O)cc3c2)cc1,·,·,·,·,·,–
CC(C)c1ccc(NC(=O)C2CC2c2ccccc2)cc1 (configuration not stated),–,–,–,–,–,35µM
Cc1ccc(S(=O)(=O)c2cc(O)ccc2O)cc1C,16µM,–,–,?,–,–
CCC(C)(C)n1nnnc1C(C(C)C)N(CCN1CCOCC1)Cc1cc2cccc(C)c2[nH]c1=O (configuration not stated),–,–,–,?,–,–
Cc1sc(NC(=O)c2ccco2)c(C(c2cccnc2)N2CCCC2)c1C (configuration not stated),–,–,–,7.94µM,–,–
Cc1nc2c(=O)n(C)c(=O)n(C)c2nc1Cl,–,–,–,2µM,–,–
